Assays:
Test in all cases: phenotypically active (imaging signature differs from DMSO and reproducible) at any of 0.3-9 uM (binary (1 = active, 0 = inactive)); higher = active
Details in all cases: treatment time: 24 h
A549-ACTB-RAB5A = system: A549-ACTB-RAB5A
Procedure, shortened: (§1)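 Phenotypic activity depended on meeting both a deviation and a reproducibility criterion. The fifteen gene-edited A549, HepG2 and WPMY1 reporter lines were treated at 0.3, 1, 3 or 9 µM for 24 h, four wells each, then imaged live with features normalised to solvent control wells. Deviation required ≥3 of 4 wells past the 95th percentile of control Euclidean distances, and reproducibility a median replicate Pearson correlation above the 95th percentile of non-replicates.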

A549-CANX-COX4 = system: A549-CANX-COX4
Procedure, shortened: as §1

A549-GM130-SQSTM1 = system: A549-GM130-SQSTM1
Procedure, shortened: as §1

A549-TP53BP1-CLTA = system: A549-TP53BP1-CLTA
Procedure, shortened: as §1

A549-TUBA1B-RELA = system: A549-TUBA1B-RELA
Procedure, shortened: as §1

HepG2-ACTB-RAB5A = system: HepG2-ACTB-RAB5A
Procedure, shortened: as §1

HepG2-CANX-COX4 = system: HepG2-CANX-COX4
Procedure, shortened: as §1

HepG2-GM130-SQSTM1 = system: HepG2-GM130-SQSTM1
Procedure, shortened: as §1

HepG2-TP53BP1-CLTA = system: HepG2-TP53BP1-CLTA
Procedure, shortened: as §1

HepG2-TUBA1B-RELA = system: HepG2-TUBA1B-RELA
Procedure, shortened: as §1

WPMY1-ACTB-RAB5A = system: WPMY1-ACTB-RAB5A
Procedure, shortened: as §1

WPMY1-CANX-COX4 = system: WPMY1-CANX-COX4
Procedure, shortened: as §1

WPMY1-GM130-SQSTM1 = system: WPMY1-GM130-SQSTM1
Procedure, shortened: as §1

WPMY1-TP53BP1-CLTA = system: WPMY1-TP53BP1-CLTA
Procedure, shortened: as §1

WPMY1-TUBA1B-RELA = system: WPMY1-TUBA1B-RELA
Procedure, shortened: as §1

Measured: phenotypically active

C=C(C)[C@@H]1CC[C@]2(C(=O)O)CC[C@]3(C)[C@H](CC[C@@H]4[C@@]5(C)CC[C@H](O)C(C)(C)[C@@H]5CC[C@]43C)[C@@H]12 [betulinic-acid]
inactive: A549-ACTB-RAB5A 0 | A549-CANX-COX4 0 | A549-GM130-SQSTM1 0 | A549-TP53BP1-CLTA 0 | A549-TUBA1B-RELA 0 | HepG2-ACTB-RAB5A 0 | HepG2-CANX-COX4 0 | HepG2-GM130-SQSTM1 0 | HepG2-TP53BP1-CLTA 0 | HepG2-TUBA1B-RELA 0 | WPMY1-ACTB-RAB5A 0 | WPMY1-CANX-COX4 0 | WPMY1-GM130-SQSTM1 0 | WPMY1-TP53BP1-CLTA 0 | WPMY1-TUBA1B-RELA 0

CCN(CC)C(C)CN1c2ccccc2Sc2ccccc21 (stereo not given) [profenamine]
inactive: A549-ACTB-RAB5A 0 | A549-CANX-COX4 0 | A549-GM130-SQSTM1 0 | A549-TP53BP1-CLTA 0 | A549-TUBA1B-RELA 0 | HepG2-ACTB-RAB5A 0 | HepG2-CANX-COX4 0 | HepG2-GM130-SQSTM1 0 | HepG2-TP53BP1-CLTA 0 | HepG2-TUBA1B-RELA 0 | WPMY1-ACTB-RAB5A 0 | WPMY1-CANX-COX4 0 | WPMY1-GM130-SQSTM1 0 | WPMY1-TP53BP1-CLTA 0 | WPMY1-TUBA1B-RELA 0

O=c1oc2c(O)c(O)cc3c(=O)oc4c(O)c(O)cc1c4c23 [Ellagic acid]
inactive: A549-ACTB-RAB5A 0 | A549-CANX-COX4 0 | A549-GM130-SQSTM1 0 | A549-TP53BP1-CLTA 0 | A549-TUBA1B-RELA 0 | HepG2-ACTB-RAB5A 0 | HepG2-CANX-COX4 0 | HepG2-GM130-SQSTM1 0 | HepG2-TP53BP1-CLTA 0 | HepG2-TUBA1B-RELA 0 | WPMY1-ACTB-RAB5A 0 | WPMY1-CANX-COX4 0 | WPMY1-GM130-SQSTM1 0 | WPMY1-TP53BP1-CLTA 0 | WPMY1-TUBA1B-RELA 0

O=C(/C=C/c1ccc(O)c(O)c1)O[C@@H]1C[C@](O)(C(=O)O)C[C@@H](O)[C@H]1O [Chlorogenic acid]
inactive: A549-ACTB-RAB5A 0 | A549-CANX-COX4 0 | A549-GM130-SQSTM1 0 | A549-TP53BP1-CLTA 0 | A549-TUBA1B-RELA 0 | HepG2-ACTB-RAB5A 0 | HepG2-CANX-COX4 0 | HepG2-GM130-SQSTM1 0 | HepG2-TP53BP1-CLTA 0 | HepG2-TUBA1B-RELA 0 | WPMY1-ACTB-RAB5A 0 | WPMY1-CANX-COX4 0 | WPMY1-GM130-SQSTM1 0 | WPMY1-TP53BP1-CLTA 0 | WPMY1-TUBA1B-RELA 0

O=C1NC(=O)C(c2ccccc2)(c2ccccc2)N1 [phenytoin]
inactive: A549-ACTB-RAB5A 0 | A549-CANX-COX4 0 | A549-GM130-SQSTM1 0 | A549-TP53BP1-CLTA 0 | A549-TUBA1B-RELA 0 | HepG2-ACTB-RAB5A 0 | HepG2-CANX-COX4 0 | HepG2-GM130-SQSTM1 0 | HepG2-TP53BP1-CLTA 0 | HepG2-TUBA1B-RELA 0 | WPMY1-ACTB-RAB5A 0 | WPMY1-CANX-COX4 0 | WPMY1-GM130-SQSTM1 0 | WPMY1-TP53BP1-CLTA 0 | WPMY1-TUBA1B-RELA 0

COP(=O)(OC)OC(c1ccc(Cl)cc1)P(=O)(OC)OC (stereo not given)
inactive: A549-ACTB-RAB5A 0 | A549-CANX-COX4 0 | A549-GM130-SQSTM1 0 | A549-TP53BP1-CLTA 0 | A549-TUBA1B-RELA 0 | HepG2-ACTB-RAB5A 0 | HepG2-CANX-COX4 0 | HepG2-GM130-SQSTM1 0 | HepG2-TP53BP1-CLTA 0 | HepG2-TUBA1B-RELA 0 | WPMY1-ACTB-RAB5A 0 | WPMY1-CANX-COX4 0 | WPMY1-GM130-SQSTM1 0 | WPMY1-TP53BP1-CLTA 0 | WPMY1-TUBA1B-RELA 0

CC(C)(C(=O)O)c1ccc(C(O)CCCN2CCC(C(O)(c3ccccc3)c3ccccc3)CC2)cc1 (stereo not given) [fexofenadine]
inactive: A549-ACTB-RAB5A 0 | A549-CANX-COX4 0 | A549-GM130-SQSTM1 0 | A549-TP53BP1-CLTA 0 | A549-TUBA1B-RELA 0 | HepG2-ACTB-RAB5A 0 | HepG2-CANX-COX4 0 | HepG2-GM130-SQSTM1 0 | HepG2-TP53BP1-CLTA 0 | HepG2-TUBA1B-RELA 0 | WPMY1-ACTB-RAB5A 0 | WPMY1-CANX-COX4 0 | WPMY1-GM130-SQSTM1 0 | WPMY1-TP53BP1-CLTA 0 | WPMY1-TUBA1B-RELA 0

NC12CC3CC(CC(C3)C1)C2 [amantadine]
inactive: A549-ACTB-RAB5A 0 | A549-CANX-COX4 0 | A549-GM130-SQSTM1 0 | A549-TP53BP1-CLTA 0 | A549-TUBA1B-RELA 0 | HepG2-ACTB-RAB5A 0 | HepG2-CANX-COX4 0 | HepG2-GM130-SQSTM1 0 | HepG2-TP53BP1-CLTA 0 | HepG2-TUBA1B-RELA 0 | WPMY1-ACTB-RAB5A 0 | WPMY1-CANX-COX4 0 | WPMY1-GM130-SQSTM1 0 | WPMY1-TP53BP1-CLTA 0 | WPMY1-TUBA1B-RELA 0

CN(C)CCOC(c1ccc(Cl)cc1)c1ccccn1 (stereo not given) [carbinoxamine]
inactive: A549-ACTB-RAB5A 0 | A549-CANX-COX4 0 | A549-GM130-SQSTM1 0 | A549-TP53BP1-CLTA 0 | A549-TUBA1B-RELA 0 | HepG2-ACTB-RAB5A 0 | HepG2-CANX-COX4 0 | HepG2-GM130-SQSTM1 0 | HepG2-TP53BP1-CLTA 0 | HepG2-TUBA1B-RELA 0 | WPMY1-ACTB-RAB5A 0 | WPMY1-CANX-COX4 0 | WPMY1-GM130-SQSTM1 0 | WPMY1-TP53BP1-CLTA 0 | WPMY1-TUBA1B-RELA 0

O=C(Nc1cc(C(F)(F)F)cc(C(F)(F)F)c1)c1cnc(Cl)nc1C(F)(F)F
inactive: A549-ACTB-RAB5A 0 | A549-CANX-COX4 0 | A549-GM130-SQSTM1 0 | A549-TP53BP1-CLTA 0 | A549-TUBA1B-RELA 0 | HepG2-ACTB-RAB5A 0 | HepG2-CANX-COX4 0 | HepG2-GM130-SQSTM1 0 | HepG2-TP53BP1-CLTA 0 | HepG2-TUBA1B-RELA 0 | WPMY1-ACTB-RAB5A 0 | WPMY1-CANX-COX4 0 | WPMY1-GM130-SQSTM1 0 | WPMY1-TP53BP1-CLTA 0 | WPMY1-TUBA1B-RELA 0

Cc1ccc([N+](=O)[O-])cc1S(=O)(=O)N(C)C
inactive: A549-ACTB-RAB5A 0 | A549-CANX-COX4 0 | A549-GM130-SQSTM1 0 | A549-TP53BP1-CLTA 0 | A549-TUBA1B-RELA 0 | HepG2-ACTB-RAB5A 0 | HepG2-CANX-COX4 0 | HepG2-GM130-SQSTM1 0 | HepG2-TP53BP1-CLTA 0 | HepG2-TUBA1B-RELA 0 | WPMY1-ACTB-RAB5A 0 | WPMY1-CANX-COX4 0 | WPMY1-GM130-SQSTM1 0 | WPMY1-TP53BP1-CLTA 0 | WPMY1-TUBA1B-RELA 0

CC1(C)CCC(C)(C)c2cc(C3(c4ccc(C(=O)O)cc4)OCCO3)ccc21
inactive: A549-ACTB-RAB5A 0 | A549-CANX-COX4 0 | A549-GM130-SQSTM1 0 | A549-TP53BP1-CLTA 0 | A549-TUBA1B-RELA 0 | HepG2-ACTB-RAB5A 0 | HepG2-CANX-COX4 0 | HepG2-GM130-SQSTM1 0 | HepG2-TP53BP1-CLTA 0 | HepG2-TUBA1B-RELA 0 | WPMY1-ACTB-RAB5A 0 | WPMY1-CANX-COX4 0 | WPMY1-GM130-SQSTM1 0 | WPMY1-TP53BP1-CLTA 0 | WPMY1-TUBA1B-RELA 0
